Consider 99 compounds from PubChem BioAssay AID1376 (SRMLSC, 2008).

As a reminder, the inhibition is the relative decrease from the control value, in per cent.

Molecules are shown by their SMILES. Out of some 220,000 compounds screened, about 530 (0.24%) were called active. Many of the other results were omitted from the sample, so actives are more common in it than they were. Measured potencies and affinities stand elsewhere. Unmarked numbers belong to inactive results. No stated cut-off is given here; in the data, active means inhibition above about 13%; inconclusive means no clear call, values can overlap the other calls; inactive means below that.

Bifunctional protein GlmU (Mycobacterium tuberculosis (strain ATCC 25618 / H37Rv)), sequence (P9WMN3 whole entry, looked up): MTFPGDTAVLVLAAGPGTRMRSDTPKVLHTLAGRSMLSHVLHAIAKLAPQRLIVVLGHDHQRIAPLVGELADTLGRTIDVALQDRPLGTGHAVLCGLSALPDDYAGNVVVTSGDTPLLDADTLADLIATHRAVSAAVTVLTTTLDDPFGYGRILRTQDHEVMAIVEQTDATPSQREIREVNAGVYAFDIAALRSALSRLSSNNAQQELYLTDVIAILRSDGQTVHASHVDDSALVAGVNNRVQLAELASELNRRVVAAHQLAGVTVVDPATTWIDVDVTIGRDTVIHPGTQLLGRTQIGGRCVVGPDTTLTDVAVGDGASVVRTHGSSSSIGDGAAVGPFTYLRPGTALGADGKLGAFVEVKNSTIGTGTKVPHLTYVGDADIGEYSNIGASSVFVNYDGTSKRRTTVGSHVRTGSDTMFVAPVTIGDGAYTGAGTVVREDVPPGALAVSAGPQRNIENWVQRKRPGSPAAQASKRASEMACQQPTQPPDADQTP

This assay concerns the target Bifunctional protein GlmU (Mycobacterium tuberculosis (strain ATCC 25618 / H37Rv)) (UniProt P9WMN3). Put plainly: inhibition of mycobacterial GlmU enzyme – biochemical, glucosamine-1-phosphate acetyltransferase (AID 1376).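 Further: 0% = complete reaction with vehicle and 100% = reaction without substrate.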 Particulars: M. tuberculosis GlmU acetyltransferase enzyme assay; hits give high values;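 tested at 30 µM in the primary screen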.
As to `CC(C)N(Cc1ccccc1)C(=O)Cn1c(=O)cnc2ccccc21`, the inhibition is -0.29%.
Turning to `CSc1ccccc1NC(=O)Nc1ccc(Cl)cc1`, the inhibition was 1.07%.
The result for `Cc1ccc(-n2c(N)c(C(=O)N3CCOCC3)sc2=S)cc1` reads -2.93%.
The value for `O=C(NCC1CCCO1)c1nc2c(nnn2Cc2ccc(F)cc2)c(=O)[nH]1` (centres undefined) was 13.4% (active).
For `COc1ccc2nc(NS(=O)(=O)c3ccc(NC(C)=O)cc3)sc2c1`, the inhibition is 4.76%.
Turning to `NC(=S)n1[nH]c(-c2ccc([N+](=O)[O-])cc2)c(N=Nc2ccccc2[N+](=O)[O-])c1=O`, the inhibition was -2.18%.
Regarding `CN(C)c1nc(OCCNC(=O)Nc2ccccc2)nc(N2CCCCC2)n1`, the inhibition is 1.41%.
In the case of `O=C(/C=C/c1ccccc1)c1c(O)n(CCc2ccccc2)c(=O)[nH]c1=O`, the inhibition is 1.89%.
Consider `Cc1nc(S/C(=C/c2ccc(-c3ccc(C(=O)O)cc3)o2)C(=O)O)n[nH]1`, for which the inhibition is 11.3%.
As to `CCCCCOc1ccc(C(=O)N(Cc2ccco2)C2CCS(=O)(=O)C2)cc1` (centres undefined), the inhibition was 2.23%.
For the compound `CCOC(=O)c1c(NC(=O)CN2CCCCC2)sc(CN(C)C)c1-c1ccccc1`, the inhibition was -2.86%.
For the compound `COc1cc2c(cc1OC)C(SC)=NC(C)(C)C2`, the inhibition was 8.72%.
The value for `CC(CCc1ccccc1)NC(=O)c1ccccc1` (centres undefined) was -2.82%; that for `O=C(Nc1cccc(C(F)(F)F)c1)N1CCN(C(=O)Nc2cccc(C(F)(F)F)c2)CC1` was -0.83%; that for `CCCOc1ccc(C2NC(=O)NC2=O)cc1` (centres undefined) was 1.13%.
For `Cc1ncc(S(=O)(=O)c2ccccc2)c(-c2ccccc2Cl)n1`, the inhibition was 4.86%.
The value for `CS(=O)(=O)N(Cc1ccco1)Cc1ccccc1Cl` was 1.25%; that for `COc1ccc(C(CNC(=O)COc2ccccc2-c2ccccc2)N2CCOCC2)cc1` (centres undefined) was -8.37%.
On to `CCOc1ccc(NC(=O)Nc2cc(C(C)C)ccc2C)cc1`, for which the inhibition was 14.6% (active).
Turning to `O=C(CN1CCN(c2ccc(Cl)cc2)CC1)NCc1ccccc1`, the inhibition is 1.83%.
On to `CC(=O)Oc1ccccc1N(C(C)=O)S(=O)(=O)c1cccc([N+](=O)[O-])c1`, for which the inhibition was 2.75%.
The result for `Cn1c(Cc2ccc3c(c2)OCO3)nnc1SCC(=O)N1CCc2ccccc2C1` reads 1.71%; that for `COc1ccc(S(=O)(=O)N(C)CC(=O)Nc2ccc3c(c2)OCO3)cc1OC`, -3.21%.
The result for `Cc1ccc(Oc2ccc(OCC(=O)OC3CCS(=O)(=O)C3)cc2)cc1` (centres undefined) reads -1.4%; that for `O=C(O)C(c1ccccc1)C(c1ccccc1)c1ccccc1` (centres undefined), 2.54%.
Consider `CC(=O)c1ccc(N2CCN(C(=S)Nc3cc(C)ccc3C)CC2)cc1`, for which the inhibition is -4.28%.
Turning to `Cc1ccc(C(=O)O)cc1-c1ccc(/C=C2\SC(=O)N(CC(=O)Nc3ccccc3)C2=O)o1`, the inhibition is 6.53%.
Consider `Cc1ccc(C2=N/C(=C\N(C)C)C(=O)O2)cc1`, for which the inhibition is 1.44%.
The result for `Cc1ccc(N2CCN(C(=O)Nc3cccc([N+](=O)[O-])c3)CC2C)cc1` (centres undefined) reads 5.55%.
Turning to `O=C1C2C(c3ccccc3)=NN(c3ccccc3)C2C(=O)N1c1ccccc1` (centres undefined), the inhibition was 0.94%.
Take `COc1cc(C(=O)Nn2c(O)c(C3=c4ccccc4=NC3=O)sc2=S)ccc1O`: the inhibition was 4.03%.
With `O=C1OC(c2cccs2)=N/C1=C\c1ccc(-c2cccc(Cl)c2)o1`, the inhibition was 7.15%.
`Cc1cc(/C=C2\C(=O)NC(=O)N(Cc3ccccc3Cl)C2=O)c(C)n1-c1ccc(C(=O)O)cc1`: the inhibition was -0.15%.
The value for `Cc1ccccc1-c1cc(=O)c2c(O)cccc2o1` was -2.72%; that for `CN1CCN(CCOc2ccc(Cl)c(Cl)c2)CC1` was -3.6%; that for `Cc1cccc(-c2c3c(=O)n(C)c(=O)n(C)c3c3cccnn23)c1` was -0.55%.
The value for `COc1ccc(/C=C/C(=O)Nc2nnc(C(C)C)s2)cc1OC` was 4.06%; that for `O=S(=O)(c1ccccc1)c1cc(O)ccc1O` was 12.9% (active); that for `C=CCOc1ccc(C2C(C(=O)c3cccs3)=C(O)C(=O)N2c2nnc(C)s2)cc1` (centres undefined) was 15% (active).
Turning to `Cc1ccc2c(c1Cl)NC(C(=O)O)C1CC(Sc3ccccc3[N+](=O)[O-])C(Cl)C21` (centres undefined), the inhibition is 4.86%.
For the compound `O=C(COC(=O)c1c[nH]c(=O)[nH]c1=O)NCc1ccccc1`, the inhibition is 13.3% (active).
Turning to `Cc1ccc(N/C=C/C(=O)c2cccs2)cc1C`, the inhibition was -3.05%.
For `CC(C)CN(C(=O)CSc1nnc2c(Cl)cc(C(F)(F)F)cn12)C1CCS(=O)(=O)C1` (centres undefined), the inhibition was 52.2%.
As to `CN(C)c1ccc(C=C(c2nnnn2-c2ccccc2)c2nnnn2-c2ccccc2)cc1`, the inhibition was -2.49%.
On to `COc1cccc(C(=O)O/N=C(\N)c2ccc([N+](=O)[O-])cc2)c1`, for which the inhibition was -5.75%.
The result for `Cc1ccc(N2C(=O)c3cccc4c(C(=O)O)ccc(c34)C2=O)cc1` reads -2.11%; that for `O=C(COc1ccc(S(=O)(=O)NC2CCCCC2)cc1)N1CCN(c2ccc(F)cc2)CC1`, -2.74%.
Take `O=C(N/N=C\c1ccccn1)C1c2ccccc2Oc2ccccc21`: the inhibition is -4.47%.
The value for `OCC1(CCc2ccccc2)CCN(Cc2c(F)ccc(F)c2F)CC1` was 3.84%; that for `Cc1ccc(/C=N\NC(=O)C2CC(=O)N(c3ccccc3)C2)o1` (centres undefined) was 3.39%; that for `Cc1ccc(C2C3=C(Nc4[nH]n(-c5ccccc5)c(=O)c42)c2ccccc2C3=O)cc1` (centres undefined) was 8.68%.
With `Cc1c(C(=O)O)cccc1-c1ccc(/C=C2/NC(=O)N(c3ccccc3)C2=O)o1`, the inhibition is -0.48%.
As for `O=C1NN(c2ccc(Cl)cc2)C(=O)/C1=C\c1ccc(-c2cccc(C(=O)O)c2)o1`, the inhibition was 30.9% (active).
As for `COc1ccc(N=C2NC(=O)/C(=C\C=C\c3ccco3)S2)cc1`, the inhibition was 8.93%.
As for `CC(=O)Nc1ccc2cc3ccc(NC(C)=O)cc3nc2c1`, the inhibition is 29.2% (active).
As for `CCNC1=C(Cl)C(=O)c2ccccc2C1=O`, the inhibition is -3.8%.
For `N#CC12CNCC1CN=N2` (centres undefined), the inhibition was 15.5% (active).
On to `CCC(Oc1ccccc1)C(=O)NCc1ccc(S(N)(=O)=O)cc1` (centres undefined), for which the inhibition was 1.79%.
The result for `CN(Cc1ccco1)C(=O)c1c[nH]c2ccc(S(=O)(=O)Nc3ccc4c(c3)OCCO4)cc2c1=O` reads 3.32%; that for `CCOc1ccc(S(=O)(=O)N2CCN(C(=S)NC3CC3)CC2)cc1`, 4.79%.
`CCCCN(CC(=O)NCc1ccc(F)cc1)C(=O)c1ccco1`: the inhibition is -1.73%.
The value for `O=C(Nc1ccon1)c1ccccc1F` was -0.14%; that for `Cc1sc2nc(SCc3ccccc3)n(Cc3ccco3)c(=O)c2c1C` was -1.04%; that for `Nc1ccc(S(=O)(=O)N2CCCC2)cc1Cl` was 0.44%.
Take `CCN(CC(=O)Nc1ccc(OC(F)F)cc1)C1CCCCC1`: the inhibition is 2.82%.
In the case of `COc1ccc(C2(C)NC(=O)N(CC(=O)Nc3ccc(-c4nc5ccc(C)cc5s4)cc3)C2=O)cc1` (centres undefined), the inhibition is -4.16%.
Consider `CSc1nc2nc3c(cn2n1)C(=O)CC(c1ccccc1)C3` (centres undefined), for which the inhibition is 2.71%.
Take `COc1ccc(C=C2C(=O)c3ccccc3C2=O)cc1O`: the inhibition was 9.53%.
As to `COc1ccc(C(=O)N2CCCC(c3nc(-c4cccs4)no3)C2)cc1OC` (centres undefined), the inhibition is 13.1% (active).
Turning to `CCC(C)(NC(=O)CNC(C)=O)C(=O)NC1CCCCC1` (centres undefined), the inhibition is 17.3% (active).
As for `CCn1c2ccc(Cl)cc2c2nc3ccccc3nc21`, the inhibition was 2.14%.
With `NC(=O)c1ccccc1NC(=O)Nc1cccc(Cl)c1`, the inhibition was 14.1% (active).
For `O=c1cc[nH]c2c(Cl)cccc12`, the inhibition was 17.7% (active).
As for `Cc1ccc(NC(=O)CC2COc3ccccc3O2)cc1` (centres undefined), the inhibition is -0.6%.
Regarding `O=C(O)c1cccc(NN=C2c3ccccc3-c3ccccc32)c1`, the inhibition was 1.86%.
For the compound `Cc1cc(N2CCN(C(=O)c3ccco3)CC2)n2nc(C)c(-c3ccccc3)c2n1`, the inhibition was 3.95%.
As for `O=C(Nc1ccccc1)c1ccc2snnc2c1`, the inhibition was -0.53%.
Regarding `O=C(COC(=O)c1ccc(S(=O)(=O)N2CCCC2)cc1)Nc1ccc(N2CCOCC2)cc1`, the inhibition is -1.26%.
On to `O=C1/C(=C/c2cccs2)SC(=S)N1NS(=O)(=O)c1ccccc1`, for which the inhibition is 11.6%.
As to `CNC(=O)c1nnsc1S(=O)(=O)c1ccc(Cl)cc1`, the inhibition is 11.5%.
Turning to `Cc1ccccc1NC(=O)Cn1nc(-c2ccccc2)nc1-c1ccccc1`, the inhibition was 1.21%.
`CCOC(=O)C1(C)C=C(Nc2ccc(NC(C)=O)cc2)C(=O)N1c1ccc(NC(C)=O)cc1` (centres undefined): the inhibition was 14.8% (active).
Take `Cc1ccc(-c2nc(C)sc2CC(=O)Nc2nnc(C)s2)cc1`: the inhibition is -1.22%.
`CC(=O)N1C(Nc2ccc(Cl)cc2)CCN1c1ccccc1` (centres undefined): the inhibition is 13.2% (active).
On to `CS(=O)(=O)NNC(=O)c1sccc1OCc1ncc(C(F)(F)F)cc1Cl`, for which the inhibition was -2.98%.
`Cc1cccc(N=C2NC(=O)/C(=C/C=C/c3ccco3)S2)c1`: the inhibition is 13.5% (active).
Turning to `Cc1cccc(C(=O)NC(Oc2ccccc2)C(Cl)(Cl)Cl)c1` (centres undefined), the inhibition is 0.69%.
Turning to `Cc1ccc2c(c1)cc(CN(Cc1cccs1)C(=O)c1ccco1)c1nnnn12`, the inhibition is -1.3%.
Turning to `CC(C)C1Nc2c(O)cc(Cl)c([N+](=O)[O-])c2C2C=CCC21` (centres undefined), the inhibition is 4.55%.
The value for `Cc1ccc(-n2c(C)cc(/C=c3/sc4nc5ccccc5n4c3=O)c2C)cc1` was 0.75%.
Take `CCn1cc(CNCc2cn[nH]c2-c2cc3ccccc3o2)cn1`: the inhibition is 1.28%.
On to `COC(=O)c1cc(C#N)c(Oc2ccccc2)nc1C`, for which the inhibition was 0.33%.
As for `COc1ccc(/C=N/n2c(-c3cc(C)[nH]n3)n[nH]c2=S)cc1OC`, the inhibition is 5.27%.
The result for `NS(=O)(=O)c1ccc(NC(=O)CSc2nc3ccccc3[nH]2)cc1` reads 13.4% (active).
In the case of `O=c1c2ccccc2n(Cc2ccccc2F)c(=O)n1Cc1ccccc1F`, the inhibition was 4.63%.
Consider `NC(=O)Nc1cccc2ccccc12`, for which the inhibition was 14.6% (active).
As to `Cn1cccc1CC(=O)N/N=C/c1cccc([N+](=O)[O-])c1`, the inhibition was -5.88%.
For `COc1ccc(N(CC(=O)NN=C2CCCCCCC2)S(=O)(=O)c2ccccc2)cc1Cl`, the inhibition is 0.05%.
Consider `CCC(=O)OCCNc1cc(Sc2nc3ccccc3[nH]2)c2nonc2c1[N+](=O)[O-]`, for which the inhibition was 10.6%.
